Rab9 promoter act: qHTS Assay for Rab9 Promoter Activators; Huh7 Rab9 promoter-luciferase reporter, luminescence, 24 h; Potency, µM (doses to about 9.22 µM), inactives show at the top dose activation, negative = inhibition, most hits filed as activators; hit rate 2.8% among 320,000; AID 485297, 2010; further: % of control where 0% means no effect; nearly all actives have a fitted effect of over 60% in size
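Huh7 cells stably carrying a Rab9 promoter-luciferase reporter, 1500 cells per well in OP-MEM I with 10% FBS, treated with compound 24 hours at 37C. Luciferase activity read by luminescence after 10 minutes with Amplite reagent.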
SMN2 splice up: qHTS Assay for Enhancers of SMN2 Splice Variant Expression; HEK293 SMN2-luciferase splicing reporter, luminescence, 30-36 h; Potency, µM (top dose mostly 46.1 µM), without a hit: top-dose activity change, positive = activation, hits mostly activators; hit rate 2.8% among 210,000; AID 1458, 2008; further: % of control where 0% means no effect; nearly all actives have a fitted effect of over 55% in size
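qHTS luciferase splicing reporter: luminescence rises when SMN2 exon 7 is included in transfected HEK293 cells. Compound exposure lasted 30-36 h at 37C, with 4.5 mM final sodium butyrate as control, followed by a ONE-Glo read.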
NPC1 promoter act: qHTS Assay for NPC1 Promoter Activators | AID 485313, 2010 | Huh7 NPC1 promoter luciferase reporter, 24 h | hit rate 2.4% among 320,000 | Potency, µM (highest dose often 9.22 µM), without a hit: at the top dose activation, hits mostly activators; further: % of control where 0% means no effect; nearly all actives have a fitted effect of over 60% in size
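Compounds in DMSO were transferred onto Huh7 NPC1-luciferase reporter cells pre-incubated 2 h; after 24 h at 37 °C, Amplite reagent was dispensed and luminescence recorded 10 min later.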
FLuc modulator: qHTS profiling assay for firefly luciferase inhibitor/activator using purifed enzyme and Km concentrations of substrates (counterscreen for miR-21 project); purified FLuc, Km substrates, luminescence inhibition; Potency, µM (series often up to 57.5 µM), for inactives: at the highest dose activity change, negative = inhibition, actives largely listed as inhibitors; hit rate 6.9% among 360,000; AID 588342, 2011;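 further: plate controls were vehicle for no effect and reference inhibitor for full effect; nearly all actives have a fitted effect of over 55% in size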
Target sequence (P08659 whole entry, looked up): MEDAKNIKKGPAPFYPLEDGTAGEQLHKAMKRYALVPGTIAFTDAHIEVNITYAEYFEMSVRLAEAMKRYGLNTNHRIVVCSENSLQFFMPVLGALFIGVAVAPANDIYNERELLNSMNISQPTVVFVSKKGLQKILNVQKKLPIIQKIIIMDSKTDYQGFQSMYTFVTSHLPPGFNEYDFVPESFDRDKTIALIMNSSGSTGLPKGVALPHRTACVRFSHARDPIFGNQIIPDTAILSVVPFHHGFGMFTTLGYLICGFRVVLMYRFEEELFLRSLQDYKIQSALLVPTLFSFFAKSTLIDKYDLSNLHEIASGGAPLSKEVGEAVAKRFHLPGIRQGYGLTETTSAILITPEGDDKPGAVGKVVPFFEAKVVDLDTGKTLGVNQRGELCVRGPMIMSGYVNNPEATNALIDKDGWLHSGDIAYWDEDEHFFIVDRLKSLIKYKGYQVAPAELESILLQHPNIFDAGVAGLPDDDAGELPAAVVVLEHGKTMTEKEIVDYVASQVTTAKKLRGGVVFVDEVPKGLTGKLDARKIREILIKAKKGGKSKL
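Purified P. pyralis luciferase (10nM final) with 10uM D-luciferin and 10uM ATP (Km levels) in 50mM Tris acetate pH 7.5, 10mM Mg acetate, 0.01% Tween-20, 0.05% BSA; qHTS 6-point titration, ~60 µM downward; luminescence read.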
KinaseGlo FLuc: Counterscreen for Luciferase (Kinase-Glo TM) Inhibition | Potency, µM (series often up to 38.3 µM), for inactives: at the highest dose activity change, negative = inhibition, usual class: inhibitors | Luciferin 4-monooxygenase (Photuris pensylvanica), Q27757 | hit rate 0.28% among 200,000 | Kinase-Glo luciferase, ATP luminescence, 8 min; further: on the % scale 0 is the no-effect control and ±100 the full control effect; nearly all actives have a fitted effect of over 60% in size
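Compound is pinned into ATP-containing buffer (10 uM ATP, imidazole pH 7.2, 7 mM MgCl2). Kinase-Glo luciferase reagent is then added. Light output is recorded following an 8-min room-temperature incubation.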
ELG1 genotoxic: qHTS screen for small molecules that induce genotoxicity in human embryonic kidney (HEK293T) cells expressing luciferase-tagged ELG1 | HEK293T ELG1-luciferase reporter, luminescence, 16 h | Potency, µM (series often up to 46 µM), for the others: at the highest dose activity change, positive = activation, most hits filed as activators | hit rate 1.3% among 330,000 | AID 504466, 2011; further: % of control where 0% means no effect; nearly all actives have a fitted effect of over 60% in size
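Reporter readout depends on ELG1 protein level, which increases with genetic stress. After 16 hr compound exposure at 37 °C, luciferase activity was quantified using ONE-Glo.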
Active calls of the source: *. In the library only some 7.3% were active in any assay of this set; here they are far more common. The call rests on the fitted dose curve; in most records, active means well fitted curve in the direction sought with a large enough effect; inconclusive means small, poorly fitted or top-dose-only effect, or another doubt; inactive means no such curve, though single readings can be large; an effect the other way counts as inactive or inconclusive. Potency means the concentration at half of the fitted maximal effect.

Cc1cc(C)nc(N/N=C/c2sccc2C)n1 was read as Rab9 promoter act 4%, SMN2 splice up inconclusive, NPC1 promoter act 9%, FLuc modulator inconclusive, KinaseGlo FLuc -27% and ELG1 genotoxic 13%.
`COC(=O)C1CCN(C(=O)c2ccc3nccnc3c2)CC1` gave Rab9 promoter act -4%, NPC1 promoter act -7%, FLuc modulator -3% and ELG1 genotoxic 10%.
For c1ccc(-c2nn3c(Cn4nnc5ccccc54)nnc3s2)cc1 the results were Rab9 promoter act 0%, SMN2 splice up 6%, NPC1 promoter act 0%, FLuc modulator -14%, KinaseGlo FLuc 0% and ELG1 genotoxic 11%.
Screening CCCCC(=O)OCC(=O)c1ccc(OCC)cc1 returned Rab9 promoter act 10%, SMN2 splice up -5%, NPC1 promoter act 17%, FLuc modulator 0.85µM*, KinaseGlo FLuc -23% and ELG1 genotoxic 5%.
For COc1cc(/C=N/Nc2nc(N3CCCC3)nc(N3CCCC3)n2)ccc1O the results were Rab9 promoter act -2%, SMN2 splice up 8%, NPC1 promoter act -1%, FLuc modulator -18%, KinaseGlo FLuc -3% and ELG1 genotoxic -9%.
S=C(Nc1ccc2c(c1)OCO2)Nc1ccc2c(c1)OCO2 was read as Rab9 promoter act 7%, SMN2 splice up 9%, NPC1 promoter act 5%, FLuc modulator inconclusive, KinaseGlo FLuc -2% and ELG1 genotoxic 7%.
`O=C(O)c1cc(-c2cccs2)nc2cc3c(cc12)OCCO3` gave Rab9 promoter act -1%, SMN2 splice up inconclusive, NPC1 promoter act 3%, FLuc modulator 9.5µM*, KinaseGlo FLuc 1% and ELG1 genotoxic 10%.
For Cc1ccc(-c2c3c(=O)n(C)c(=O)n(C)c3cn2CCCN2CCOCC2)cc1 the results were Rab9 promoter act 0%, SMN2 splice up 4%, NPC1 promoter act -1%, FLuc modulator -2%, KinaseGlo FLuc 2% and ELG1 genotoxic 5%.
O=C(c1cc(-c2cccc(O)c2)on1)N1CCCCCC1 was read as Rab9 promoter act -1%, NPC1 promoter act inconclusive, FLuc modulator 8.5µM* and ELG1 genotoxic 13µM*.
COc1ccc(OC(=O)c2ccc(Cl)cc2)c(C(C)=O)c1 was read as Rab9 promoter act -3%, NPC1 promoter act -5%, FLuc modulator inconclusive and ELG1 genotoxic 15%.
`O=C(N/N=C/c1c[nH]c2ccccc12)c1ccc(Cl)cc1` gave Rab9 promoter act inconclusive, NPC1 promoter act inconclusive, FLuc modulator 7.6µM* and ELG1 genotoxic 13%.
For CN1CCN(c2ccc(NC(=O)Cc3ccccc3)cc2)CC1 the results were Rab9 promoter act inconclusive, SMN2 splice up 17%, NPC1 promoter act inconclusive, FLuc modulator 19µM*, KinaseGlo FLuc -1% and ELG1 genotoxic 12µM*.
Screening CSc1nc2ccc(NC(=O)c3ccc(Cl)s3)cc2s1 returned Rab9 promoter act 2.8µM*, NPC1 promoter act 2µM*, FLuc modulator 1.9µM* and ELG1 genotoxic inconclusive.
Cc1nc2c(C)cccc2cc1C(=O)N/N=C/c1ccc(C(=O)O)cc1 was read as Rab9 promoter act 0%, SMN2 splice up 3%, NPC1 promoter act 1%, FLuc modulator 17µM*, KinaseGlo FLuc -4% and ELG1 genotoxic 0%.
Screening COc1ccc(-c2cn3nc(N4CCC(C(=O)NCc5ccc(F)cc5)CC4)sc3n2)cc1 returned FLuc modulator -1%.
For O=C(Nc1cccs1)Nc1ccc(Br)cc1F the results were Rab9 promoter act -1%, SMN2 splice up 0%, NPC1 promoter act 1%, FLuc modulator 12µM*, KinaseGlo FLuc -8% and ELG1 genotoxic 1%.
Screening Cc1ccc(-c2nn(-c3ccccc3)cc2C=C2C(=O)CC(C)(C)CC2=O)cc1 returned Rab9 promoter act -1%, SMN2 splice up -16%, NPC1 promoter act -2%, FLuc modulator 24µM*, KinaseGlo FLuc 2% and ELG1 genotoxic 0%.
`O=C(Nc1ccc(CN2CCOCC2)cc1)c1ccccc1F` gave Rab9 promoter act inconclusive, SMN2 splice up 11µM*, NPC1 promoter act 3.2µM*, FLuc modulator inconclusive, KinaseGlo FLuc -6% and ELG1 genotoxic inconclusive.
For O=C(CSc1nc(-c2ccccc2)cs1)NCc1ccco1 the results were Rab9 promoter act 3%, SMN2 splice up -8%, NPC1 promoter act 0%, FLuc modulator inconclusive, KinaseGlo FLuc -3% and ELG1 genotoxic 23µM*.
For CC1CCCCN1CCn1c(=S)[nH]c2cc3c(cc2c1=O)OCO3 (stereo not given) the results were Rab9 promoter act -1%, SMN2 splice up 2%, NPC1 promoter act -7%, FLuc modulator 0%, KinaseGlo FLuc -1% and ELG1 genotoxic 6%.
Screening C/C(=N/NC(=O)c1ccc(Cl)s1)c1cccnc1 returned Rab9 promoter act 3%, NPC1 promoter act 7%, FLuc modulator 0% and ELG1 genotoxic 11%.
Screening CN(C)c1cccc(C(=O)Nc2nc3ccccc3[nH]2)c1 returned Rab9 promoter act 0.32µM*, NPC1 promoter act 0.45µM*, FLuc modulator 0.6µM* and ELG1 genotoxic inconclusive.
Cn1cccc1/C=C1\SC(=O)N(c2ccccc2)C1=O was read as Rab9 promoter act 0.71µM*, SMN2 splice up 11µM*, NPC1 promoter act 2µM*, FLuc modulator 2.4µM*, KinaseGlo FLuc 3% and ELG1 genotoxic inconclusive.
`Cc1cc(C(=O)N/N=C/c2ccccc2)c(C)o1` gave Rab9 promoter act 3.2µM*, NPC1 promoter act inconclusive, FLuc modulator 11µM* and ELG1 genotoxic inconclusive.
`CCOc1ccc(/C=C2\SC(=S)N(C(C(=O)O)c3ccccc3)C2=O)cc1OC` (stereo not given) gave Rab9 promoter act -11%, NPC1 promoter act -1%, FLuc modulator 19µM* and ELG1 genotoxic 2%.
O=C(CNC(=O)c1cccc(Br)c1)NCCc1nc2ccccc2[nH]1 was read as Rab9 promoter act 0%, SMN2 splice up -16%, NPC1 promoter act -3%, FLuc modulator 2%, KinaseGlo FLuc -4% and ELG1 genotoxic -2%.
`O=C(/C=C/c1ccc(Cl)cc1Cl)n1cccn1` gave Rab9 promoter act -1%, SMN2 splice up 15%, NPC1 promoter act -1%, FLuc modulator 3.8µM*, KinaseGlo FLuc -14% and ELG1 genotoxic 16%.
Cc1cc(C)nc(N2N=C(C(C)(C)C)CC2=O)n1 was read as Rab9 promoter act 2%, SMN2 splice up -4%, NPC1 promoter act -1%, FLuc modulator 3%, KinaseGlo FLuc -2% and ELG1 genotoxic 1%.
O=C(CCNC(=O)c1ccccc1Cl)Nc1nc2ccccc2[nH]1 was read as ELG1 genotoxic -1%.
